Screening results: PubChem BioAssay, The Scripps Research Institute Molecular Screening Center
HTR5A inv ag – HTR5A inverse agonists in luminescence cell assay, primary screen, counter-screen for OPRM1-OPRD1 heterodimer inverse agonist project, full-deck HTS; inhibition, % at 9.3 µM; 5-hydroxytryptamine receptor 5A (Homo sapiens), P47898; 340,000 compounds, 0.083% hits; HTR5A cell line, inverse agonism; in the data active = inhibition mostly above about 23%, no sharp cut-off; inactive = mostly below about 18%
HTR5A ag – HTR5A agonists in luminescence cell assay, primary screen, counter-screen for OPRM1-OPRD1 heterodimer agonist project, full-deck HTS; activation, % at 9.3 µM; cell-based; 5-hydroxytryptamine receptor 5A (Homo sapiens), P47898; 340,000 compounds, 0.61% hits; in the data active = activation mostly above about 9.5%, no sharp cut-off; inactive = mostly below about 7.6%
OPRM1-OPRD1 inv – inverse agonists of MOR-DOR heterodimerization, primary screen, cell-based, luminescence. Mu-type opioid receptor (Homo sapiens) + Delta-type opioid receptor (Homo sapiens), …. cell-based MOR-DOR heterodimer luminescence, inverse agonism. inhibition, % at 9.3 µM. 340,000 compounds, 0.21% hits; in the data active = inhibition above about 22%, passing the limit was not always enough
Target sequence (P35372 whole entry, looked up): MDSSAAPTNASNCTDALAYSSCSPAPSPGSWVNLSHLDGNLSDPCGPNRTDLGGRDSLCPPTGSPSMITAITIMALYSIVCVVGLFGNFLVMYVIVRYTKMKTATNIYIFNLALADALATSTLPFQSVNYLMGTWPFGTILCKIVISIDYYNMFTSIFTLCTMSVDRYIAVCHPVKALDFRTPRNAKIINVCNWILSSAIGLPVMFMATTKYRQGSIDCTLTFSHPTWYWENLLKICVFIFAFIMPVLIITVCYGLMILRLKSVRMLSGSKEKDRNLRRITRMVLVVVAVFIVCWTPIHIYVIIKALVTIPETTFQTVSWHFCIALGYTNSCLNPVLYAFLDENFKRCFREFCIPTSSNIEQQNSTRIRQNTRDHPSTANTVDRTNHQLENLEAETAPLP
Target sequence (P41143 whole entry, looked up): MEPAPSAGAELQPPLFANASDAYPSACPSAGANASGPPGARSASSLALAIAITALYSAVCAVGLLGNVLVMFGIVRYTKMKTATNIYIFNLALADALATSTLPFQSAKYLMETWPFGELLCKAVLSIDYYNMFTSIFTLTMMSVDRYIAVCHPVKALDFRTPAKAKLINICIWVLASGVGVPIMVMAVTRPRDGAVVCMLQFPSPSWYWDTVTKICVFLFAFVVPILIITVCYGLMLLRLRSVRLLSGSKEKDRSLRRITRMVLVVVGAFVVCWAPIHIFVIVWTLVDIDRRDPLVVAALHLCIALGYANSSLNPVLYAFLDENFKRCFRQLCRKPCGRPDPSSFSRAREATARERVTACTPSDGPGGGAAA
MOR-DOR ag – agonists of OPRM1-OPRD1 heterodimerization, primary screen, cell-based, luminescence. Mu-type opioid receptor (Homo sapiens) + Delta-type opioid receptor (Homo sapiens), …. AID 504326, 2011. 340,000 compounds, 0.3% hits. cells. activation, % at 9.3 µM; in the data active = activation above about 18%
Hits are given with their value; 0 = inactive; + = active, no number. The list is not random: actives were taken first. Their share in the collection is about 1.1%.

SMILES	HTR5A inv ag	HTR5A ag	OPRM1-OPRD1 inv	MOR-DOR ag
CC(CCCCCCCCC(=O)O)N(CCO)C(=O)OC(C)(C)C (configuration not stated)	0	0	0	0
O=C(NC(C(=O)O)c1ccccc1)c1ccc(S(=O)(=O)N2CCOCC2)cc1 (configuration not stated)	0	12	0	0
CC(C)C(=O)NCCc1c[nH]c2ccccc12	0	0	0	0
COCCC(=O)Nc1ccc2c(c1)CN(C(=O)c1ccc(CSC)o1)CC2	0	11	0	0
CCn1c(=O)c([N+](=O)[O-])c(Cl)c2ccccc21	0	0	35	0
N/C(=N\OC(=O)c1cccs1)c1cccnc1	0	0	0	0
CCOC(=O)c1cc(-c2ccccc2C)nn1CC1CC(c2cccnc2)=NO1 (configuration not stated)	0	0	0	0
CCN(CC)S(=O)(=O)c1ccc(NC(=O)Nc2cccc(C(F)(F)F)c2)cc1	0	13	0	0
CCOC(=O)C1=C(CC)OC(N)=C(C#N)C1c1cccs1 (configuration not stated)	0	11	0	0
O=C(Nc1ccc2c(c1)OCO2)C1COc2ccccc2O1 (configuration not stated)	0	0	0	0
COc1ccc(S(=O)(=O)N2CCCCC2)cc1NC(=O)CCNC(=O)c1ccco1	0	0	0	0
CCN(CC)S(=O)(=O)c1cccc(C(=O)N/N=C(\C)c2cccs2)c1	0	0	0	0
Cc1ccc(C)c(OCCC(=O)NNC(=O)Cn2nc(C)cc2C)c1	0	12	0	0
O=C(Nc1nccs1)c1c(O)c2c([nH]c1=O)CCCC2	0	0	0	0
O=C(Nc1ccc(Cl)c(-c2nc3ccccc3[nH]2)c1)c1ccc2c(c1)OCO2	0	0	0	0
Cc1cc(C(=O)COC(=O)C2=COCCO2)c(C)n1-c1ccc2c(c1)OCO2	0	0	0	0
COc1cccc(-c2nc(NCc3cccnc3)c3ccccc3n2)c1O	0	11	0	0
Cc1noc(C)c1Cc1ccc(O)cc1	0	14	0	0
Cc1nc2ccccc2c2oc(C(=O)Nc3ccc4c(c3)OCCO4)cc12	0	0	0	0
COC(=O)c1cc(C)nc2c1C(=O)C(=O)C=C2N1CCOCC1	0	0	0	26
COc1ccc2c(c1)[nH]c1c(=O)n(/N=C/C3C(C)C=C(C)CC3C)c(=O)[nH]c12 (configuration not stated)	0	0	0	0
COc1cccc(-c2cc(C(=O)Nc3ccncc3)c3ccccc3n2)c1	0	14	0	0
CC(C)CC(=O)N1CCN(Cc2ccc(C(F)(F)F)cc2)CC1	0	0	0	0
NC(=O)c1ccc(NC(=O)CSC(=O)c2ccccc2)cc1	0	0	0	0
CCOc1cc(C2C3=C(CC(C)(C)CC3=O)N(C)C3=C2C(=O)CC(C)(C)C3)ccc1O	0	0	0	0
SMILES	HTR5A inv ag	HTR5A ag	OPRM1-OPRD1 inv	MOR-DOR ag
O=C1C(Cc2ccccc2)Nc2ncnc(N3CCN(c4ccccc4)CC3)c2N1Cc1ccc(Cl)cc1 (configuration not stated)	53	0	57	0
COc1ccc(C2C(C#N)=C3NC(=O)c4c(sc5c4CCCCC5)N3C3=C2C(=O)CC(C)(C)C3)cc1 (configuration not stated)	0	0	0	0
Cn1c(N2CCN(S(=O)(=O)c3ccc(F)cc3)CC2)nc2ccccc21	0	0	0	0
CCOc1ccc(C(=O)Nc2cccc([N+](=O)[O-])c2)cc1Br	0	9.2	0	0
Cc1nn(-c2ccccc2)c2c1C(c1ccncc1)C(C#N)=C(N)O2 (configuration not stated)	0	0	0	0
CCn1cc([N+](=O)[O-])c(C(=O)N2CCN(C(=O)c3ccco3)CC2)n1	0	14	0	0
c1ccc(-c2ccc3ccccc3n2)cc1	0	0	0	0
Cc1ccc(Nc2nc(-c3ccc(S(=O)(=O)N4CCCC4)cc3)cs2)cc1C	0	10.1	0	0
COc1ccc(N(C(=O)CCl)C(C(=O)NCCc2ccccc2)c2cccs2)cc1 (configuration not stated)	0	55	0	68
O=C(CSc1nccc(-c2cccs2)n1)Nc1ccc(Cl)cc1	0	0	0	0
CC(=O)NC1C(=O)N=C(SCC(=O)Nc2c(C)cccc2C)NC1=O (configuration not stated)	0	0	0	0
O=c1c2ccccc2nc(/C=C/c2ccccc2)n1CCCO	0	9.9	0	0
O=C(Oc1cccc(C(=S)N2CCOCC2)c1)c1ccc([N+](=O)[O-])cc1[N+](=O)[O-]	0	9.4	0	0
